PubChem BioAssay AID1948 (National Center for Advancing Translational Sciences (NCATS), 2009)
About 20 (0.02%) of roughly 110,000 compounds were called active. Inconclusive results (about 2%) are left out. The call rests on the fitted dose curve; in most records, active means well fitted activation curve with a large enough effect; inconclusive means small, poorly fitted or top-dose-only effect; inactive means no such curve, though single readings can be large or run the other way. The full list was thinned out, with actives kept by preference.

Test: qHTS Assay for Compounds that Induce Erasure of Genomic Imprints;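 further: 0% = negative control wells on the plate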
Settings: mouse ES Peg3-LacZ reporter, beta-gal luminescence, 40 h; series mostly up to 10.9 µM; activity change, positive = activation: at the top concentration
From the text: qHTS Assay for Compounds that Induce Erasure of Genomic Imprints NIH Chemical Genomics Center [NCGC] NIH Molecular Libraries Screening Centers Network [MLSCN] Assay Submitter (PI): JEFFRIES, SEAN, NCGC, University of Cambridge NCGC Peg3 Imprinting Assay Overview Genomic imprinting is the epigenetic process whereby genes are expressed in a parent of origin fashion. […] Unlike some forms of epigenetic silencing that can be overcome by overexpression of transcription factors, genomic imprinting stably represses the expression of one allele despite potentially high levels of expression from the other allele. […] During mouse embryonic day 11.5 imprints are erased in PGCs so that sex specific imprints can be reestablished during gametogenesis. Embryonic germ (EG) cells can be derived from developing PGCs at embryonic day 11.5 and these cells often lack genomic imprints. […] Embryonic stem (ES) cells are a cell type similar to EG cells in phenotype and transcriptional profile, yet ES cells maintain genomic imprints. This similarity between ES and EG cells prompted us to use ES cells to look for factors which could induce imprint erasure. To investigate the stability of genomic imprinting, ES cells were derived from mice with an insertion of a LacZ-Neomycin reporter construct in the Peg3 locus. Peg3 is an imprinted locus where gene expression is restricted to the paternal allele. […] Using LacZ expression we are able to monitor the state of the Peg3 imprint. In order to dissect the mechanisms involved in imprint erasure using a forward chemical genetics approach we developed a cell based phenotype assay using an endogenous silence imprinted locus. This assay utilizes maternally inherited Peg3LacZ-Neo ES cells by monitoring the LacZ expression from the normally silent Peg3 allele. To facilitate screening, high-density feeder-free ES cell culture has been optimized so that ES cells can be grown in 1536 for over four days without feeding or washes. The assay uses a luminescence based read out for LacZ activity and is a homogenous assay optimal for HTS.
NCGC Peg3 Imprinting Assay Protocol Summary ES cell lines were derived from blastocysts taken from Peg3LacZ-Neo x129 matings. Lines were sexed and genotyped for the Peg3LacZ-Neo allele. Female cells carrying the reporter allele were used in this study. Cells were derived on a layer of mouse embryonic fibroblasts and passaged multiple times before switching to feeder free culture. Cells were maintained feeder free on gelatin coated dishes in DMEM/F12 media supplemented with 15% FBS, 2mM L-glutamine, 100 units/ml penicillin, 100ug/ml streptomycin, 0.1mM MEM nonessential amino acids, 1mM sodium pyruvate, 0.1% sodium bicarbonate, 0.1mM 2-Mercaptoethanol, and 400 units/ml leukemia inhibitory factor (LIF) at 37C with 5% CO2. The assay was performed in 1536-well format. A single luminescence read was taken at the end of the assay and the data was normalized by plate to internal negative controls. Maximum efficacy and AC50 values were calculated from dose-response data using the standard Hill equation. 1536 well plates were filled with 0.5ul of 0.1% gelatin per well, spun down and incubated for at least 30 min at 37C. The ES cells were then trypsini Peg3 1536-well assay protocol: (1)Plate 0.5ul/well 0.1% gelatin in white tissue culture treated 1536-well plates, spin and incubate at 37C for at least 30 min. (2)Add 5ul/well (300 cells) of ES cell suspension from freshly trypsinized cells and incubate at 37C, 5% CO2 for 40 hours. (3)Add 5ul/well of freshly prepared BetaGlo solution and incubate at room temperature for 5 minutes. (4)Read luminescence on the ViewLux plate reader. Keywords Genomic Imprinting, Germ Cells, Embryonic Stem Cell, DNA Methylation, Peg3, qHTS, NIH roadmap, NCGC

Activity change, positive = activation, inactive:
CCOC(=O)N1CCC(NC(=O)c2cnn(-c3cccc(C)c3)c2C2CCN(C(=O)OC(C)(C)C)CC2)CC1 -7.69%, CCOC(=O)c1ccccc1NC(=O)c1nn(-c2ccc(OC)c(Cl)c2)c(=O)c2c1c1ccccc1n2C 22.8%, CC1CCCCN1S(=O)(=O)c1ccc(F)c(C(=O)Nc2ccccc2C(F)(F)F)c1 (centres undefined) 15.3%, CCN(CC)CCNC(=O)Cn1ncc2c3ccccc3n(Cc3ccccc3C)c2c1=O -5.94%, CCN(CCCNC(=O)c1cc2c(=O)n(CC)c3ccccc3c2s1)Cc1ccccc1 -11.1%, CN(Cc1ccccc1)S(=O)(=O)c1ccc(F)c(C(=O)Nc2cccc(Cl)c2Cl)c1 -33.7%, CCOc1ccc(CNC(=O)C2CCCN(c3nnc(C)c4c(C)n(-c5ccccc5)nc34)C2)cc1 (centres undefined) -17.4%, Cc1cccc(C(=O)N2c3nc(-c4ccco4)nn3C3(CCCCC3)[C@@H]3CCCC[C@@H]32)c1 -2.39%, CCOc1ccc(CCNC(=O)C2=C(C)C(=O)OC23CCC(C)CC3)cc1OCC (centres undefined) 7.79%, CCc1ccccc1NC(=O)Cn1c(=O)n(CC2CCC(C(=O)NCCc3ccccc3)CC2)c(=O)c2ccccc21 (centres undefined) -9.17%, COc1ccc(N2CCN(S(=O)(=O)c3ccc(-c4coc(C)n4)cc3)CC2)cc1 -7.96%, COc1ccccc1CNS(=O)(=O)c1cc(Br)cc2c1N(C(C)=O)C(C)C2 (centres undefined) -8.34%, Cc1c(-c2nsc(NC(=O)c3cccc(Cl)c3)n2)nnn1-c1ccccc1C(F)(F)F 11.8%, CCOC(=O)c1ccc(-c2ccc(/C=C(\C#N)C(=O)Nc3ccc(OCC)cc3)o2)cc1 -9.53%, Cc1cc(C)cc(Nc2ncnc3onc(-c4ccc(F)cc4)c23)c1 18.6%, CCN1CCN(c2cc(C)c3cc(NC(=O)c4cc(Cl)ccc4OC)ccc3n2)CC1 -33.9%, COc1ccc(C(=O)c2oc3ccccc3c2NC(=O)COc2cccc(C)c2)cc1 -16.2%, COc1cccc(-c2nnc3n(CCc4ccccc4)c(=O)c4ccccc4n23)c1O -1.81%, CC(=O)Nc1cccc(NC(=O)CSc2nccn2Cc2ccc3c(c2)OCO3)c1 -8.32%, CCc1ccc(NC(=O)c2cc3c(=O)n(Cc4cccnc4)ccc3nc2C)cc1 -7.76%, CCC(Sc1nc2n[nH]c(C)c2c(=N)n1-c1ccccc1Cl)C(=O)N(CC)CC (centres undefined) -7.79%, CCOCCCn1c(SCC(=O)Nc2ccc(CC)cc2)nc2ccccc2c1=O -2.25%, COc1cccc(CNCCSc2nnnn2C)c1OCc1ccccc1Cl -19.5%, Cc1ccc(SCC(=O)Nc2ccc3oc(-c4ccccc4C)nc3c2)cc1 -13.5%, CCC(=O)Nc1c(C(=O)N2CCN(c3ccc(F)cc3)CC2)oc2ccccc12 -6.14%, CCC(=O)Nc1cccc(-c2nc3cc(C)ccc3o2)c1 -34%, COC(=O)CN1C(=O)CSc2ccc(S(=O)(=O)Nc3cc(C)ccc3C)cc21 2.15%, COc1ccccc1Nc1cc(C(=O)NCCCN(C)C2CCCCC2)c2ccccc2n1 21%, CCc1cnc2c(c1SCC(=O)N1CCC(C)CC1)c(=O)n(C)c(=O)n2C 9.05%, Cc1nc2ccn(Cc3cccnc3)c(=O)c2cc1C(=O)N1CCN(c2ccccc2F)CC1 -12.9%, Cc1nn(-c2ccc(F)cc2)c(-n2cccc2)c1C(=O)N1CCN(c2ccccc2)CC1 -3.32%, Cc1ccc(-n2nc(CO)c(C(=O)NCCc3ccccc3)n2)cc1 -11.8%, CCOc1ccc(CCNC(=O)Cn2nc(CC)n3c(cc4sc(CC)cc43)c2=O)cc1OCC 4.59%, COc1ccc(S(=O)(=O)NCC(c2ccc(N(C)C)cc2)N2CCCC2)cc1 (centres undefined) -12.1%, COc1ccccc1NC(=O)c1oc2ccccc2c1NC(=O)COc1ccccc1OC -14.1%, Cc1cc(NS(=O)(=O)c2ccc(NC(=O)c3ccccc3C)cc2)nc(C)n1 20.1%, CCc1ccc(NC(=O)c2sc3nc4c(cc3c2N)CN(CC)CC4)cc1 -5.27%, CC(=O)[C@H](C(c1ccccc1)N1CCOCC1)N1CCOCC1 (some centres undefined) -10.7%, COc1cc(NC(=O)CCNC(=O)Cn2ccc3ccccc3c2=O)cc(OC)c1OC -5.74%, CC1=C(C(=O)Nc2ccccc2Cl)C(c2cccs2)n2ncnc2N1 (centres undefined) -9.9%, CCCN(C(=O)Cn1cc(S(=O)(=O)N2CCN(c3ccccc3F)CC2)c2ccccc2c1=O)c1cccc(C)c1 -16.3%, CCOC(=O)c1cnc2c(C)cc(C)cc2c1Nc1ccc(N2CCOCC2)cc1 -14.4%, CC1CN(C(=O)N2CCC(C(=O)NCc3cccs3)CC2)c2ccccc2O1 (centres undefined) -8.54%, CCOc1ccc(OCC)c(NC(=O)c2cc(C)nc3c2c(C)nn3-c2cccc(Cl)c2C)c1 8.2%, COc1ccc(CNC(=O)CSCc2nc(-c3ccccc3F)oc2C)cc1 -11%, COc1ccccc1CNC(=O)NCc1noc2ccc(C)cc12 -12.8%, CC(=O)c1c(C)n(S(=O)(=O)c2ccc(Cl)cc2)c2ccc(NS(=O)(=O)c3ccc(Cl)cc3)cc12 -15.8%, CCOc1cc(C2C(C(=O)OC)=C(C)NC3=C2C(=O)c2ccccc23)ccc1O (centres undefined) -3.7%, CCCC(=O)Nc1cc2nn(-c3ccccc3)nc2cc1C -25.6%, CCOc1ccc(N(CC)S(=O)(=O)N2CCCC(C(=O)Nc3ccc(C(C)=O)cc3)C2)cc1 (centres undefined) -20.5%, COc1ccc(NC(=O)C(=O)NCc2ccco2)cc1 -6.52%, CCCC(=O)Nc1ccc(NC(=O)c2sc3ccccc3c2Cl)cc1 -17.3%, COc1ccc(Cl)cc1-n1c(CCC(=O)O)ccc1-c1ccc(C)cc1 4.72%, O=C(c1cccs1)c1cn(CCOc2ccc(Cl)cc2)c2ccccc12 -14.8%, COc1ccccc1NC(=O)c1cc(C2CC2)nc2c1c(C)nn2-c1ccc(C)cc1 -7.45%, Cc1cc(C)c(-c2n[nH]c3c2C(c2ccccc2F)N(CCO)C3=O)c(O)c1 (centres undefined) -12.1%, COc1ccc(CNc2nc(-c3ccc(Cl)cc3)nn2C(=O)c2ccccc2)cc1 -3.8%, CCc1nonc1NC(=O)c1oc2ccc(Cl)cc2c1C -14.9%, O=C(CSc1nc(Nc2ccc(F)c(F)c2)c2ccccc2n1)c1ccc(Cl)cc1 -13%, C[C@@]12CCC(=O)C=C1CC[C@H]1C2[C@@H](O)C[C@]2(C)[C@@H]1CC[C@@]2(O)C(=O)COC(=O)C1CCCC1 (some centres undefined) -4.6%, Cc1cccc(CSc2nc3ccncc3n2Cc2ccc(C(=O)O)cc2)c1 -11.1%, Cc1csc2nc(COC(=O)c3ccc(NC(=O)COc4ccccc4F)cc3)cc(=O)n12 -15.4%, CN(C)S(=O)(=O)c1ccc(C(=O)N(Cc2cccnc2)c2nc3c(F)cc(F)cc3s2)cc1 -7.79%, CCc1cc2c(cc3c(=O)n(CC(=O)N4CCN(c5cc(Cl)ccc5C)CC4)nc(CC)n32)s1 3.78%, CCOc1ccc(C2C(=O)N(C3CCCCC3)CC(=O)N2CCC2=CCCCC2)cc1OC (centres undefined) 6.2%, COc1ccc(CNc2nc(-c3ccc(Cl)cc3)nn2S(=O)(=O)c2ccc(C)cc2)cc1 -11.7%, OC[C@H]1O[C@@H](n2cnc3c(NC4CCCC4)ncnc32)[C@H](O)[C@H]1O -11.3% [at 60.7 µM], CC(C)Oc1ccc(CNC(=O)C2CCN(c3nc4ccccc4n(C)c3=O)CC2)cc1 -2.14%, Cc1ccc(C)c(NC(=O)CSC2=Nc3ccccc3N=C(c3ccc(F)cc3)C2)c1 -7.52%, Cc1c(NC(=O)C(C)(C)C)cccc1-c1nc2ccccc2s1 -11.3%, Cn1cc(S(=O)(=O)N2CCCCCC2)cc1C(=O)N1CCN(c2ccc(F)cc2)CC1 -9.82%, O=C(Nc1ccc2nc(SCCOc3ccccc3)sc2c1)c1ccco1 -16.3%, COc1ccc(OC)c(NC(=O)CSC2=Nc3ccccc3C3=NC(CC(=O)NCc4ccc(F)cc4)C(=O)N23)c1 (centres undefined) -6.91%, COc1ccc(N(CC(=O)NCCc2ccc(Cl)cc2)S(=O)(=O)c2c(C)nn(C)c2C)cc1 15.7%, CCSc1nnc(NC(=O)c2cc(=O)c3cc(C)c(C)cc3o2)s1 -10.3%, Cc1oc2ncn(CC(C)C)c(=O)c2c1C(=O)N1CCN(c2ccccc2F)CC1 19.9%, Cc1ccc(CN(C(=O)c2ccccc2[N+](=O)[O-])c2ccccn2)cc1 -12.4%, Cc1ccc(S(=O)(=O)N2CCC(Oc3ccc(-n4cnnn4)cc3)CC2)cc1 -8.14%, Cc1ccc(C(=O)NCCSc2c(C)[nH]c3ccccc23)cc1C -7.06%, Cc1ccccc1NC(=O)Cn1c(=O)n(CCCCC(=O)NCc2ccccc2Cl)c(=O)c2ccccc21 -1.68%, COc1cc(OC)c(NC(=O)c2nc(-c3ccncc3)no2)cc1Cl 1.79%, O=C1CC(c2ccc(F)cc2F)c2cc3c(cc2N1)OCO3 (centres undefined) -10.5%, O=c1c(=O)n(Cc2c(F)cccc2Cl)ccn1Cc1ccccc1 -15.9%, Cc1cc(NS(=O)(=O)c2ccc3oc(=O)c4ncn(C)c4c3c2)ccc1Br 8.33%, COc1ccc(S(=O)(=O)NCc2cccn2Cc2cccc(C)c2)cc1 -13.3%, CCc1nnc(SCc2c(F)cccc2Cl)c2cc3sccc3n12 4.75%, COc1ccc(OCc2ccc(-c3nc(C#N)c(N4CCN(c5ccccc5)CC4)o3)o2)cc1 -12.1%, Fc1ccc(CSc2nc(NCc3ccccc3)c3ccccc3n2)cc1 -6.21%, CC1CCC(N2CC(=O)N(CCC3=CCCCC3)C(c3ccc(F)cc3)C2=O)CC1 (centres undefined) -12.5%, CCOc1ccc(NC(=O)c2cn(C3CCCCC3)c(=O)c3c2c2ccccc2n3C)cc1 3.89%, Cc1cccn2c(=O)c(C(=O)NC(C)c3ccccc3)cnc12 (centres undefined) -15.7%, Cc1ccc(C(=O)Nc2ccc(C(=O)O)cc2)cc1S(=O)(=O)Nc1ccccc1 -5.39%, Cc1c(CNC2CCCCC2)c(C(=O)O)c(C)n1Cc1cccc(Cl)c1 -11%, Cc1ccc(F)cc1NC(=O)CCSc1nc(-c2ccco2)cc(C(F)(F)F)n1 5.17%, CN1c2ccc(Cl)cc2-c2nc(SCC(=O)Nc3cc(F)ccc3F)ncc2S1(=O)=O -6.64%, Cc1nn(-c2ccc(N3CCCCC3)nn2)c(C)c1CCC(=O)NCc1ccc(F)cc1 -10.3%, COc1ccc(CNC(=O)c2cc3c(=O)[nH]c4ccccc4c3s2)cc1 14.7%, O=C(CSc1nc(=O)n(Cc2cccnc2)c2c1CCC2)Nc1ccc(F)cc1F 19.5%, Cc1ccccc1CNC(=O)CCc1cn(Cc2ccccc2C)c2ccccc12 -11.9%, CC(=O)Nc1ccc(S(=O)(=O)NCC2CCC(C(=O)NCCc3ccccc3)CC2)cc1 (centres undefined) -11%, Cc1ccc(CN2C(=O)SC(Nc3ccccc3)C2=O)cc1 (centres undefined) 3.26%, COCCCNC(=O)c1ccc(NC(=O)c2nsc3ccccc23)cc1 2.98%, Cc1ccc(OCC(=O)Nc2ccc(Cl)c(-c3nc4ccccc4[nH]3)c2)cc1C -9.61%, CCCCCn1c(CCCNC(=O)c2ccccc2OC)nc2ccccc21 -12.7%
